Source: the supplement of paper PMC4466140

Target: AgAbp1
Assay: SPOT peptide array binding signal intensity (averaged, normalized) (arbitrary units (background-subtracted, floor 0; scale differs between SH3 domains)); higher = stronger binding of the SH3 domain to the peptide
How it was run: (§1)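 Binding signal refers to normalized, background-subtracted spot intensity averaged over replicates, expressed in arbitrary units that differ between domains. GST-fused SH3 domains from four yeast species were incubated at 10 μg/ml overnight at 4°C on cellulose membranes of synthetic 15-mer peptides with cysteines replaced by serines. Bound protein was detected with anti-GST antibody, an HRP anti-mouse secondary and luminol, and quantified with Genespotter.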

Binder	SPOT peptide array binding signal intensity
FYHRPAPKPPVTKKV	250

Target: AgBbc1
Assay: as above
How it was run: as §1

Binder	SPOT peptide array binding signal intensity
FYHRPAPKPPVTKKV	123

Target: AgBem1-D1
Assay: as above
How it was run: as §1

Binder	SPOT peptide array binding signal intensity
FYHRPAPKPPVTKKV	68

Target: AgBzz1-D1
Assay: as above
How it was run: as §1

Binder	SPOT peptide array binding signal intensity
FYHRPAPKPPVTKKV	89

Target: AgBzz1-D2
Assay: as above
How it was run: as §1

Binder	SPOT peptide array binding signal intensity
FYHRPAPKPPVTKKV	65

Target: AgCyk3
Assay: as above
How it was run: as §1

Binder	SPOT peptide array binding signal intensity
FYHRPAPKPPVTKKV	6

Target: AgFus1
Assay: as above
How it was run: as §1

Binder	SPOT peptide array binding signal intensity
FYHRPAPKPPVTKKV	≤ 0

Target: AgHof1
Assay: as above
How it was run: as §1

Binder	SPOT peptide array binding signal intensity
FYHRPAPKPPVTKKV	3

Target: AgHse1
Assay: as above
How it was run: as §1

Binder	SPOT peptide array binding signal intensity
FYHRPAPKPPVTKKV	≤ 0

Target: AgLsb1
Assay: as above
How it was run: as §1

Binder	SPOT peptide array binding signal intensity
FYHRPAPKPPVTKKV	138

Target: AgLsb4
Assay: as above
How it was run: as §1

Binder	SPOT peptide array binding signal intensity
FYHRPAPKPPVTKKV	≤ 0

Target: AgMyo5
Assay: as above
How it was run: as §1

Binder	SPOT peptide array binding signal intensity
FYHRPAPKPPVTKKV	38.8

Target: AgNbp2
Assay: as above
How it was run: as §1

Binder	SPOT peptide array binding signal intensity
FYHRPAPKPPVTKKV	1040

Target: AgRvs167
Assay: as above
How it was run: as §1

Binder	SPOT peptide array binding signal intensity
FYHRPAPKPPVTKKV	1.33

Target: AgSho1
Assay: as above
How it was run: as §1

Binder	SPOT peptide array binding signal intensity
FYHRPAPKPPVTKKV	≤ 0

Target: AgSla1-D1-D2
Assay: as above
How it was run: as §1

Binder	SPOT peptide array binding signal intensity
FYHRPAPKPPVTKKV	≤ 0

Target: AgSla1-D3
Assay: as above
How it was run: as §1

Binder	SPOT peptide array binding signal intensity
FYHRPAPKPPVTKKV	6.5

Target: CaAbp1-D1
Assay: as above
How it was run: as §1

Binder	SPOT peptide array binding signal intensity
FYHRPAPKPPVTKKV	281

Target: CaAbp1-D2
Assay: as above
How it was run: as §1

Binder	SPOT peptide array binding signal intensity
FYHRPAPKPPVTKKV	269

Target: CaBbc1
Assay: as above
How it was run: as §1

Binder	SPOT peptide array binding signal intensity
FYHRPAPKPPVTKKV	454

Target: CaBem1-D1
Assay: as above
How it was run: as §1

Binder	SPOT peptide array binding signal intensity
FYHRPAPKPPVTKKV	364

Target: CaBzz1-D1
Assay: as above
How it was run: as §1

Binder	SPOT peptide array binding signal intensity
FYHRPAPKPPVTKKV	2440

Target: CaBzz1-D2
Assay: as above
How it was run: as §1

Binder	SPOT peptide array binding signal intensity
FYHRPAPKPPVTKKV	529

Target: CaCyk3
Assay: as above
How it was run: as §1

Binder	SPOT peptide array binding signal intensity
FYHRPAPKPPVTKKV	10.5

Target: CaFus1
Assay: as above
How it was run: as §1

Binder	SPOT peptide array binding signal intensity
FYHRPAPKPPVTKKV	≤ 0

Target: CaHof1
Assay: as above
How it was run: as §1

Binder	SPOT peptide array binding signal intensity
FYHRPAPKPPVTKKV	≤ 0

Target: CaHse1
Assay: as above
How it was run: as §1

Binder	SPOT peptide array binding signal intensity
FYHRPAPKPPVTKKV	≤ 0

Target: CaLsb1
Assay: as above
How it was run: as §1

Binder	SPOT peptide array binding signal intensity
FYHRPAPKPPVTKKV	3

Target: CaLsb4
Assay: as above
How it was run: as §1

Binder	SPOT peptide array binding signal intensity
FYHRPAPKPPVTKKV	≤ 0

Target: CaMyo5
Assay: as above
How it was run: as §1

Binder	SPOT peptide array binding signal intensity
FYHRPAPKPPVTKKV	8

Target: CaNbp2
Assay: as above
How it was run: as §1

Binder	SPOT peptide array binding signal intensity
FYHRPAPKPPVTKKV	843

Target: CaRvs167
Assay: as above
How it was run: as §1

Binder	SPOT peptide array binding signal intensity
FYHRPAPKPPVTKKV	3

Target: CaRvs167-3
Assay: as above
How it was run: as §1

Binder	SPOT peptide array binding signal intensity
FYHRPAPKPPVTKKV	≤ 0

Target: CaSho1
Assay: as above
How it was run: as §1

Binder	SPOT peptide array binding signal intensity
FYHRPAPKPPVTKKV	≤ 0

Target: CaSla1-D1-D2
Assay: as above
How it was run: as §1

Binder	SPOT peptide array binding signal intensity
FYHRPAPKPPVTKKV	105

Target: CaSla1-D3
Assay: as above
How it was run: as §1

Binder	SPOT peptide array binding signal intensity
FYHRPAPKPPVTKKV	45.2

Target: ScAbp1
Assay: as above
How it was run: as §1

Binder	SPOT peptide array binding signal intensity
FYHRPAPKPPVTKKV	87.5

Target: ScBbc1
Assay: as above
How it was run: as §1

Binder	SPOT peptide array binding signal intensity
FYHRPAPKPPVTKKV	330

Target: ScBem1-D1
Assay: as above
How it was run: as §1

Binder	SPOT peptide array binding signal intensity
FYHRPAPKPPVTKKV	4

Target: ScBzz1-D1
Assay: as above
How it was run: as §1

Binder	SPOT peptide array binding signal intensity
FYHRPAPKPPVTKKV	678

Target: ScBzz1-D2
Assay: as above
How it was run: as §1

Binder	SPOT peptide array binding signal intensity
FYHRPAPKPPVTKKV	39

Target: ScCyk3
Assay: as above
How it was run: as §1

Binder	SPOT peptide array binding signal intensity
FYHRPAPKPPVTKKV	≤ 0

Target: ScFus1
Assay: as above
How it was run: as §1

Binder	SPOT peptide array binding signal intensity
FYHRPAPKPPVTKKV	≤ 0

Target: ScHof1
Assay: as above
How it was run: as §1

Binder	SPOT peptide array binding signal intensity
FYHRPAPKPPVTKKV	≤ 0

Target: ScHse1
Assay: as above
How it was run: as §1

Binder	SPOT peptide array binding signal intensity
FYHRPAPKPPVTKKV	≤ 0

Target: ScLsb1
Assay: as above
How it was run: as §1

Binder	SPOT peptide array binding signal intensity
FYHRPAPKPPVTKKV	32.5

Target: ScLsb2
Assay: as above
How it was run: as §1

Binder	SPOT peptide array binding signal intensity
FYHRPAPKPPVTKKV	106

Target: ScLsb3
Assay: as above
How it was run: as §1

Binder	SPOT peptide array binding signal intensity
FYHRPAPKPPVTKKV	53

Target: ScLsb4
Assay: as above
How it was run: as §1

Binder	SPOT peptide array binding signal intensity
FYHRPAPKPPVTKKV	3

Target: ScMyo3
Assay: as above
How it was run: as §1

Binder	SPOT peptide array binding signal intensity
FYHRPAPKPPVTKKV	284

Target: ScMyo5
Assay: as above
How it was run: as §1

Binder	SPOT peptide array binding signal intensity
FYHRPAPKPPVTKKV	459

Target: ScNbp2
Assay: as above
How it was run: as §1

Binder	SPOT peptide array binding signal intensity
FYHRPAPKPPVTKKV	1680

Target: ScPex13
Assay: as above
How it was run: as §1

Binder	SPOT peptide array binding signal intensity
FYHRPAPKPPVTKKV	530

Target: ScRvs167
Assay: as above
How it was run: as §1

Binder	SPOT peptide array binding signal intensity
FYHRPAPKPPVTKKV	12.8

Target: ScSho1
Assay: as above
How it was run: as §1

Binder	SPOT peptide array binding signal intensity
FYHRPAPKPPVTKKV	12

Target: ScSla1-D1-D2
Assay: as above
How it was run: as §1

Binder	SPOT peptide array binding signal intensity
FYHRPAPKPPVTKKV	238

Target: ScSla1-D3
Assay: as above
How it was run: as §1

Binder	SPOT peptide array binding signal intensity
FYHRPAPKPPVTKKV	475

Target: SpAbp1-D1
Assay: as above
How it was run: as §1

Binder	SPOT peptide array binding signal intensity
FYHRPAPKPPVTKKV	50.5

Target: SpBbc1
Assay: as above
How it was run: as §1

Binder	SPOT peptide array binding signal intensity
FYHRPAPKPPVTKKV	19.2

Target: SpBzz1-D1
Assay: as above
How it was run: as §1

Binder	SPOT peptide array binding signal intensity
FYHRPAPKPPVTKKV	647
